Only a selection was taken, and hits are over-represented in it overall.
Pf Dd2 growth – qHTS Primary assay for Inhibitors of Plasmodium falciparum Dd2 growth in vitro; actives 4.3% (n = 120,000); AID 1347417, 2020; P. falciparum Dd2 growth, SYBR Green, 72 h; Potency, µM (series often up to 28.9 µM), for inactives: at the top dose activity, negative = inhibition, actives largely listed as inhibitors; active means well fitted inhibition curve with a large enough effect;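 further: plate controls were DMSO vehicle for no effect and reference drug for full effect; nearly all actives have a fitted effect of over 65% in size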
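Infected erythrocytes (Dd2, 0.3% parasitemia, 2.5% hematocrit final) are added to compound in RPMI-1640/Albumax II medium, grown 72 h at 37C in low oxygen, then lysed with saponin/Triton-X containing SYBR Green and read by fluorescence.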
An asterisk follows results filed as active; i = inactive; ! = not confirmed by another sample; [ ] = another dose, or the depositor's remark. Potency means the concentration at half of the fitted maximal effect.

SMILES | Pf Dd2 growth
Cc1ccc2nc(C3CCCN(CC4CCCC4)C3)[nH]c(=O)c2c1 (centres undefined) | 8.91µM*!
CNC(=O)[C@@H]1C[C@H](Oc2cccnc2)CN1C(=O)c1ccc(OC)nc1 | 23.8%
CCc1ccc(CN2CCC(CO)(CN3CCCC3)CC2)cc1 | 7.08µM*
Cc1cnc(C2CCC2)n1C1CCN(C(=O)C2(c3ccccc3)CC2)CC1 | 12.6µM*
COc1ccc(CC(=O)N2CCCC(c3ccc(C(=O)O)cc3)C2)c(OC)c1 (centres undefined) | 7.9%
Cn1c(=O)c2c(ncn2Cc2ccc(Cl)cc2)n(C)c1=O | -7.9%
COc1cccc2c1Oc1nc(-c3ccccc3)nc(SCC(=O)N3CCCCC3)c1C2 | -22.9%
CCOc1ccc(-c2ccnc(N3CCOC(CN)C3)n2)cc1C(=O)O (centres undefined) | -11.4%
CN(Cc1cnccn1)C(=O)c1cc(CN2CCC(Cc3ccccc3)CC2)on1 | 6.2%
Cc1nnnn1-c1ccc(NS(=O)(=O)NCc2ccccc2)cc1 | 27.4%
CN(C)C(=O)c1ccc(OC2CCN(C(=O)c3ccc(F)c(F)c3)CC2)nc1 | 53.7%
COc1ccc2[nH]cc(CCNC(=O)CN3CCCc4nc(C5CC5)ncc4C3=O)c2c1 | i
CN1c2cc(C(N)=O)ccc2C(=O)N2CCCC21 (centres undefined) | 20.8%
COc1ccnc(-c2nnc3ccc(N(C)CCN(C)C)nn23)c1 | 16.3%[44.1 µM]
Cn1c(CCC(=O)N2CC[C@H](O)C2)nc2cc(S(=O)(=O)N3CCCC3)ccc21 | 13.1%
COc1cccc(C(=O)NC2CCN(c3cc(-c4ccc(Cl)cc4)[nH]n3)CC2)c1OC | -8.4%
CCN(CC)C(=O)CCc1c(C)nn(-c2cccc(C)c2)c1Oc1ccccc1 | -14.4%
Cc1ccc(CNC(=O)c2c(Nc3c(C)cccc3C)sc(C(=O)c3ccccc3)c2N)cc1 | -3.5%
COCCN1C(=O)c2ccccc2C(C(=O)NCc2ccc(F)cc2)C12CCCC2 (centres undefined) | -18.9%
O=C1CCC(CNC(=O)c2nc(-c3ccccc3)cc3[nH]ccc23)N1 (centres undefined) | 3.2%[44.1 µM]
CCOc1ccc(-c2c(C)nn3c(C)c(C(=O)Nc4cccc(Cl)c4C)cnc23)cc1OCC | i
O=C(NCc1ccccc1)N1CCC(O)(c2csc(CN3CC[C@@H](O)C3)n2)CC1 | 41.8%[44.1 µM]
O=C(NCC1CCN(Cc2ccc(F)cc2)CC1)c1cc2ccc3cccnc3c2[nH]1 | 7.08µM*
Cc1ccc(C(=O)N2CCC3(CC2)NC(=O)N(Cc2ccccc2)C3=O)cc1 | 40.9%
CC1=C[C@@H](CNC(=O)N2CCOCC2)[C@H](C(C)C)C[C@H]1Cc1nc2ccccc2[nH]1 | -7.8%[44.1 µM]
SMILES | Pf Dd2 growth
Cc1nn(Cc2ccccc2)c(C)c1[C@@H]1C=C[C@@H](NC(=O)CSCC(=O)O)C1 | i
O=C(Nc1ccc(-c2nnc3n2CCCC3)cc1)c1nccc2ccccc12 | -7.6%
CN1C(=O)COC[C@@H]1[C@H](O)c1ccc(NC(=O)C2CCC2)cc1 | i
Cc1cccc(NC(=O)Cn2ccn3nc4c(c3c2=O)CCCC4)c1C | i
CN(Cc1ccccc1)C(=O)C1(c2ccc(NC(=O)C3CC3)cc2)CCCCC1 | 4.47µM*
CCn1c(C)c(C)c2cc(C(=O)NCc3ccc(F)cc3)ccc21 | i
O=C(C1CCOCC1)N1CCCC1c1nc(C2CCOCC2)no1 (centres undefined) | 48.7%
CCc1nc(-c2ccccc2)n2cc[nH]c(=O)c12 | i
CC(C)CCN1C(=O)CC[C@H]2CN(C(=O)Cc3c[nH]c(=O)[nH]c3=O)CC[C@H]21 | 8.3%
COc1ccc2[nH]cc(CCNC(=O)c3cnn(-c4ccccc4Cl)c3C3CCN(C(=O)OC(C)(C)C)CC3)c2c1 | 5.62µM*
CCCCN1C(=O)C(CC(=O)NC(C)C)Sc2ncccc21 (centres undefined) | -8.9%
CC(C)C[C@@H]1N[C@H](C(=O)N2CCN(C)CC2)Cc2cn(Cc3ccccn3)c3cccc1c23 | i
CN(Cc1ccc(OC(F)(F)F)cc1)Cc1cccn1C | i
O=C(c1ccc(-c2ncc3cnc(-c4ccccc4)cn23)cc1)N1CCS(=O)(=O)CC1 | i
Cc1ccc(S(=O)(=O)NCC2(C)CCOCC2)c(C)c1 | -2.3%
Cc1ccc(Cc2nc3ccccc3nc2SCC(=O)N2CCC(C)CC2)cc1 | 10µM*
CC(=O)c1ccc(NC(=O)c2sc3nc4c(cc3c2N)N2CCC4CC2)cc1 | -14.6%
O=C(CN1CCCc2nc(C3CC3)ncc2C1=O)NCCN1CCOCC1 | 42.6%
CC1=C(C(=O)Nc2ccccc2)C(c2ccc(C(=O)O)cc2)n2ncnc2N1 (centres undefined) | i
O=C(C1CN(c2ccccc2)C(=O)N1)N1CCCC1 (centres undefined) | 17.0%[44.1 µM]
CCn1c(CO)nnc1C1CC(NC(=O)CCn2c(=O)[nH]c3ccccc32)C1 (centres undefined) | 1.8%
O=C1Cc2c(-c3ccsc3)n[nH]c2CN1Cc1ccccc1 | 5.62µM*
COc1ccc(C(=O)Nc2ccc3c(N4CCCCC4)ncnc3c2)cc1 | -21.8%
COc1ccccc1-c1nc(C(=O)N2CCOCC2)n2ccncc12 | 1.7%
Cc1cc(C)n(CCC(=O)N2CCCC2c2nc(C3CCOCC3)no2)n1 (centres undefined) | 14.3%
SMILES | Pf Dd2 growth
Cc1ccc(C)c(N2CCN(C(=O)c3ccc4c(c3)N(Cc3ccc(F)cc3)C(=O)c3ccccc3S4=O)CC2)c1 (centres undefined) | -15.9%
CCn1nccc1C(=O)N1CCC2(CC1)c1[nH]c3ccccc3c1CCN2C | i
Cc1ccc(NC(=O)CCn2nc(C)c3c(C)n(-c4ccccc4)nc3c2=O)cc1Cl | -12.1%
CN1CCC(N[C@H]2CC(C)(C)[C@@H]3C[C@@](C)(O)CC[C@]23CCC(=O)NCc2cccnc2)CC1 | 17.2%
O=C(Cc1cccc(F)c1)NC1CCN(C(=O)N2CC3CC(C2)[C@H]2CCCC(=O)N2C3)CC1 (some centres undefined) | 14.4%
FC(F)(F)c1ccccc1-c1cc(-c2cccnc2)c2cncn2c1 | -24.1%[44.1 µM]
Cc1cc(C)cc(OCCn2c(CCNC(=O)C3CCCCC3)nc3ccccc32)c1 | 9.6%
COCCCN1C(=O)CC(CC(=O)N2CCC(C(O)c3ccccc3)CC2)(c2ccccc2C)C1=O (centres undefined) | -11.5%
Cc1ccc(C2(C(=O)N3CCCC4(CC3)CN(C)C(=O)O4)CC2)cc1 (centres undefined) | -8.1%
O=C1NC(=NC2CCCCC2)C2(CCN(Cc3ccc(F)cc3)C2)N1c1cc(F)cc(F)c1 (centres undefined) | 1.78µM*
CNC(=O)Cn1nc(C2CCN(C(=O)c3ccc(F)cc3)CC2)c2c1CCOC2 | 17.1%[5.79 µM]
O=C(Cn1c(=O)n(CC2CCC(C(=O)NCCc3ccccc3)CC2)c(=O)c2ccccc21)Nc1ccccc1 (centres undefined) | -11.0%
Cc1nc([C@H]2CCN(Cc3ccc(C)o3)C[C@H]2NC(=O)C2CCOCC2)n[nH]1 | -19.8%
c1ccc(-c2cc3c(cn2)CN(Cc2c[nH]c4ccccc24)CCN3)cc1 | 7.94µM*
O=C(NC1CCCC1)C1c2ccccc2C(=O)N(C2CCCC2)C12CCCCC2 (centres undefined) | 10µM*
Cc1oc2ccc(O)c(CN3CCCC(C)C3)c2c1C(=O)Nc1ccccc1 (centres undefined) | 0.891µM*
Cc1nn2c(c1-c1cccc3cn[nH]c13)N(C(=O)c1cccc(Cl)c1)CCC2 | -20.2%[44.1 µM]
